How the values were obtained:
Assay in all cases: DAPPL (digital affinity profiling via proximity ligation, sequencing); 10 mM Tris-HCl pH 7.5, 50 mM NaCl, 1 mM DTT, 4% glycerol, room temperature, 30 min; GST-TFs on glutathione beads, 16-mer random dsDNA library, 0.1% formaldehyde crosslink after washing; high values mean tight binding
[1] = target: T1, FLI1 (Homo sapiens, UniProt Q01543 1-452); settings: protein: recombinant; tags: N-terminal GST; dsDNA, one strand shown
T1 sequence: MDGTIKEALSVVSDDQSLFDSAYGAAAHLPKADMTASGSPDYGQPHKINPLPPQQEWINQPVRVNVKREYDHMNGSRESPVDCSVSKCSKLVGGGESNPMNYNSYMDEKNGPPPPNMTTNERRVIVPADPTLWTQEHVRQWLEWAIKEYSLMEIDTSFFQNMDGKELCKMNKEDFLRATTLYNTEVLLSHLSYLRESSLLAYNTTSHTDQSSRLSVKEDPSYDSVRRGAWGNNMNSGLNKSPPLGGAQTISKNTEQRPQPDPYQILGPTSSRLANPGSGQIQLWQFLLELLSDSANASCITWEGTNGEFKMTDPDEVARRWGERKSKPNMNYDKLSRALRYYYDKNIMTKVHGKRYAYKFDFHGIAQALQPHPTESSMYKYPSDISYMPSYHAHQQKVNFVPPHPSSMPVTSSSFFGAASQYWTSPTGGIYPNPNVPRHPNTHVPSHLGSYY
In short: (§1)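 A tag-only sample was pooled with DNA-barcoded human transcription factors that had been expressed in yeast as GST fusions and captured on glutathione beads. The pools were incubated for 30 min at room temperature with 200 nmole of a random double-stranded 16-mer DNA library in Tris/NaCl/DTT/glycerol buffer, then washed, crosslinked with 0.1% formaldehyde, proximity-ligated (BsaI/T4 ligase, 1 h, 37 °C), PCR-amplified and sequenced on an Illumina NextSeq500. Binding signal is each hexamer's read frequency for a factor divided by its frequency for the tag-only sample.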

[2] = target: T2, ELK1 (Homo sapiens, UniProt P19419 1-428); settings: protein: recombinant; tags: N-terminal GST; dsDNA, one strand shown
T2 sequence: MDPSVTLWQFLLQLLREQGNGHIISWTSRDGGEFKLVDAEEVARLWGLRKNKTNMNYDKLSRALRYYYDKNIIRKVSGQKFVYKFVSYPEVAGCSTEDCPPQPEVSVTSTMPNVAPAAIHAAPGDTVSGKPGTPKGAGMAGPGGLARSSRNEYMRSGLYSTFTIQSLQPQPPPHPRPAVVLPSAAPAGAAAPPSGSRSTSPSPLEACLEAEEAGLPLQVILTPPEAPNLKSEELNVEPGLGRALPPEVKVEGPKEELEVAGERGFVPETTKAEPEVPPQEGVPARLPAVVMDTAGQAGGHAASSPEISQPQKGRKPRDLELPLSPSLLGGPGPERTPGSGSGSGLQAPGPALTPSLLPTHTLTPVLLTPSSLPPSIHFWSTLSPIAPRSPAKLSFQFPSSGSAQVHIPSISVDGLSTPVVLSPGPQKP
In short: as §1

[3] = target: T3, GABPA (Homo sapiens, UniProt Q06546 1-454); settings: protein: recombinant; tags: N-terminal GST; dsDNA, one strand shown
T3 sequence: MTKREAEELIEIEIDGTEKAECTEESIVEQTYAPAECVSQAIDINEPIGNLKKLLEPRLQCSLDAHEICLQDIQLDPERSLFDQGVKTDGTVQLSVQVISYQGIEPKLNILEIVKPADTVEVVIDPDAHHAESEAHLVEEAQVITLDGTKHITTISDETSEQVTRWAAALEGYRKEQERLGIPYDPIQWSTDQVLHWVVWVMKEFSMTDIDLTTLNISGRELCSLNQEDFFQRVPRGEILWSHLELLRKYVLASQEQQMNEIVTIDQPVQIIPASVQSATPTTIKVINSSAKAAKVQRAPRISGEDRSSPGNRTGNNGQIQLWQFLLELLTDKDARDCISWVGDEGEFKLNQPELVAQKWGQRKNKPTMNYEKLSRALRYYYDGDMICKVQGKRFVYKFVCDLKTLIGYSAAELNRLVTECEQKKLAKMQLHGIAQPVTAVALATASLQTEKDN
In short: as §1

[4] = target: T4, ERG (Homo sapiens, UniProt P11308 1-479); settings: protein: recombinant; tags: N-terminal GST; dsDNA, one strand shown
T4 sequence: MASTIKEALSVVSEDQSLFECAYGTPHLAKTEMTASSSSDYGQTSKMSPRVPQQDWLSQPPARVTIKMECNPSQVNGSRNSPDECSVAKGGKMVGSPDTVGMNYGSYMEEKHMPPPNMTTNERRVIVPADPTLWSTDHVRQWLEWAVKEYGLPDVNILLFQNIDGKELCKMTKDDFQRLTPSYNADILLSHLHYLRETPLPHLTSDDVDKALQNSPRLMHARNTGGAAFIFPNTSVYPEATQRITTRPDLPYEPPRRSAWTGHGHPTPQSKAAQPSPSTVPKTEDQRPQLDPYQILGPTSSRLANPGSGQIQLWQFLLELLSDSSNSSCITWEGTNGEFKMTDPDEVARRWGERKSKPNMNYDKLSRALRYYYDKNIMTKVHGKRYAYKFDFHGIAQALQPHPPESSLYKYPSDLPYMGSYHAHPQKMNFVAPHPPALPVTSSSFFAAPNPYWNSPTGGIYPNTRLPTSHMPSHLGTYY
In short: as §1

[5] = target: ELF1 (Homo sapiens, UniProt P32519 1-619); settings: protein: recombinant; tags: N-terminal GST; dsDNA, one strand shown
Sequence of ELF1 (P32519 whole entry): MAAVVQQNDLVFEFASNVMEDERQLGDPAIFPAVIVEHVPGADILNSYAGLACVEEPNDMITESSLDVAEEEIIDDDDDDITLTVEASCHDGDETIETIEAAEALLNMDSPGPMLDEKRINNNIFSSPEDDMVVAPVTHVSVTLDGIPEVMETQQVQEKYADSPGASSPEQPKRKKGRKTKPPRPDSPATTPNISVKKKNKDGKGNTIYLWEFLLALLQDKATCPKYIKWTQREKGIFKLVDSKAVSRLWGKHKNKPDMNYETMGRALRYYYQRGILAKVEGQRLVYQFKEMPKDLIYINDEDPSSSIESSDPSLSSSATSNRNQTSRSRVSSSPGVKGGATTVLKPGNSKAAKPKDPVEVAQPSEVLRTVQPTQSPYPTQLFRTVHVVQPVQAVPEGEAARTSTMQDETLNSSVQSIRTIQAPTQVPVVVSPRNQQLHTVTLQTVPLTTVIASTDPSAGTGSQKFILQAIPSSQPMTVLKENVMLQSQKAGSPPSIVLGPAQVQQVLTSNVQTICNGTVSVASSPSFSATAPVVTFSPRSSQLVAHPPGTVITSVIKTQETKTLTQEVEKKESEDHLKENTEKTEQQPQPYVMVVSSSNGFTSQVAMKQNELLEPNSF
In short: as §1

[6] = target: T5, EHF (Homo sapiens, UniProt Q9NZC4 1-300); settings: protein: recombinant; tags: N-terminal GST; dsDNA, one strand shown
T5 sequence: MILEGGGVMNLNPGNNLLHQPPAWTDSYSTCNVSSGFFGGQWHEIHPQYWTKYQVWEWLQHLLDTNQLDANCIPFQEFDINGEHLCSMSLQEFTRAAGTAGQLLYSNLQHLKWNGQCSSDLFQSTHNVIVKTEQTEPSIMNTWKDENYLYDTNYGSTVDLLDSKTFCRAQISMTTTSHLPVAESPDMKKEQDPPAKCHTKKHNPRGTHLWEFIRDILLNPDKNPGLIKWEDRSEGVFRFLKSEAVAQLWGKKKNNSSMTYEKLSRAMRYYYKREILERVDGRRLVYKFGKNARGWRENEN
In short: as §1

[7] = target: SPI1 (Homo sapiens, UniProt P17947 1-270); settings: protein: recombinant; tags: N-terminal GST; dsDNA, one strand shown
In short: as §1

[8] = target: SPIB (Homo sapiens, UniProt Q01892 1-262); settings: protein: recombinant; tags: N-terminal GST; dsDNA, one strand shown
Sequence of SPIB (Q01892 whole entry): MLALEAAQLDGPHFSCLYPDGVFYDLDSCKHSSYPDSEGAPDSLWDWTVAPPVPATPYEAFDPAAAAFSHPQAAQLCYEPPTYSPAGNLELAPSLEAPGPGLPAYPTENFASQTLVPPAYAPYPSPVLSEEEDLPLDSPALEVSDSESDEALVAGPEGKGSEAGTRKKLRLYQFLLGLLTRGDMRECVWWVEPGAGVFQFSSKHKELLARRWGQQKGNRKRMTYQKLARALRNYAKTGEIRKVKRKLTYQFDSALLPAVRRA
In short: as §1

[9] = target: T6, ELK3 (Homo sapiens, UniProt P41970 1-407); settings: protein: recombinant; tags: N-terminal GST; dsDNA, one strand shown
T6 sequence: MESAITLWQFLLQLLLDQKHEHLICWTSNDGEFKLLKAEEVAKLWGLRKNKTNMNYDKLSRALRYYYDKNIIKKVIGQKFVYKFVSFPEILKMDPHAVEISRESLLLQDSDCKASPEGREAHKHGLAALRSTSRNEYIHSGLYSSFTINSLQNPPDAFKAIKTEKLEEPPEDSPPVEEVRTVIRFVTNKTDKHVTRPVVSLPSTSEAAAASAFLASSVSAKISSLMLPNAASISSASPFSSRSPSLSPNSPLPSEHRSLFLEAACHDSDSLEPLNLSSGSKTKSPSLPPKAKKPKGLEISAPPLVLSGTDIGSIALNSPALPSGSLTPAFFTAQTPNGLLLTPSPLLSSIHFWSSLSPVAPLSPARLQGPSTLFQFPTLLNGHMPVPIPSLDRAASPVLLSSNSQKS
In short: as §1

[10] = target: T7, FEV (Homo sapiens, UniProt Q99581 1-238); settings: protein: recombinant; tags: N-terminal GST; dsDNA, one strand shown
T7 sequence: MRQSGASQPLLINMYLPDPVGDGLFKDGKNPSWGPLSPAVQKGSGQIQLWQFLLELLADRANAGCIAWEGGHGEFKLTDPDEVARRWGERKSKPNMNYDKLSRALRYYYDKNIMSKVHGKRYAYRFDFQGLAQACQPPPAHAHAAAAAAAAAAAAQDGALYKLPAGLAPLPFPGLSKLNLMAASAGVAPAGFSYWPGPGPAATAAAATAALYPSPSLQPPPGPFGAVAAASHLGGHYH
In short: as §1

[11] = target: ETV5 (Homo sapiens, UniProt P41161 1-510); settings: protein: recombinant; tags: N-terminal GST; dsDNA, one strand shown
Sequence of ETV5 (P41161 whole entry): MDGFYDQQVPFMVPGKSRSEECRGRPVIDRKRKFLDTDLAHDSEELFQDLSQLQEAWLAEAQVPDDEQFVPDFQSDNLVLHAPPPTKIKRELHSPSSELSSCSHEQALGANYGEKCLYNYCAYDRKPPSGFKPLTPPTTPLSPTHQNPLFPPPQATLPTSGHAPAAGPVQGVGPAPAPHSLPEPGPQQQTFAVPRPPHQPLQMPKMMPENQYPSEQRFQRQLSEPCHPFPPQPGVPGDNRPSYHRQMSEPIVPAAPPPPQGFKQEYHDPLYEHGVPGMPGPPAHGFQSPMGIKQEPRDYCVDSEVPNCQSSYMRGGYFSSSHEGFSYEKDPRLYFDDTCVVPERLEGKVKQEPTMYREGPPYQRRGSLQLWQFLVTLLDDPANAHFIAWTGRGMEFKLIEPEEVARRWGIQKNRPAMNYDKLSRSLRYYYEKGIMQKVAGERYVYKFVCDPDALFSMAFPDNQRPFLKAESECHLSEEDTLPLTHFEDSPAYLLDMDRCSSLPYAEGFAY
In short: as §1

[12] = target: HSF1 (Homo sapiens, UniProt Q00613 1-529); settings: protein: recombinant; tags: N-terminal GST; chain copies: 3; dsDNA, one strand shown
Sequence of HSF1 (Q00613 whole entry): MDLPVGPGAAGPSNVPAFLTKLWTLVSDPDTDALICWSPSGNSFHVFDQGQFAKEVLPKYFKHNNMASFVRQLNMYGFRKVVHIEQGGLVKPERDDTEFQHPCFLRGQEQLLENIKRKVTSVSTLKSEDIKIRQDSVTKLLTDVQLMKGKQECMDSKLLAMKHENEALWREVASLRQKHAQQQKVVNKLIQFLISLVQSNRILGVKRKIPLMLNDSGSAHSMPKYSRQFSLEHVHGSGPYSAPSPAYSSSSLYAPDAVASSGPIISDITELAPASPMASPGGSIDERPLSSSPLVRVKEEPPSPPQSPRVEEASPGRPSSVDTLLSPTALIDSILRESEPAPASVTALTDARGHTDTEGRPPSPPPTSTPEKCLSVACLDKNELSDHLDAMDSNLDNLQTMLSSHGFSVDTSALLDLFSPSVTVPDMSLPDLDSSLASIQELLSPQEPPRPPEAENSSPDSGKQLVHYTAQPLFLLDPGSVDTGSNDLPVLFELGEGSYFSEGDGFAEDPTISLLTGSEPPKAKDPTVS
In short: as §1

[13] = target: T8, SPIC (Homo sapiens, UniProt Q8N5J4 1-248); settings: protein: recombinant; tags: N-terminal GST; dsDNA, one strand shown
T8 sequence: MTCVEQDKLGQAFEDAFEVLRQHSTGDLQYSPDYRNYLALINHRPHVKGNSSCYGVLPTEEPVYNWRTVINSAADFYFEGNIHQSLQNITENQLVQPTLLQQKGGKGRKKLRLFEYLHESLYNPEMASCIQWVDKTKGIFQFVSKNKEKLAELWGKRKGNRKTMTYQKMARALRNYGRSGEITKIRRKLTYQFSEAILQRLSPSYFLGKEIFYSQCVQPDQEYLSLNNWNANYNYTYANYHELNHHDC
In short: as §1

[14] = target: ELF4 (Homo sapiens, UniProt Q99607 1-663); settings: protein: recombinant; tags: N-terminal GST; dsDNA, one strand shown
Sequence of ELF4 (Q99607 whole entry): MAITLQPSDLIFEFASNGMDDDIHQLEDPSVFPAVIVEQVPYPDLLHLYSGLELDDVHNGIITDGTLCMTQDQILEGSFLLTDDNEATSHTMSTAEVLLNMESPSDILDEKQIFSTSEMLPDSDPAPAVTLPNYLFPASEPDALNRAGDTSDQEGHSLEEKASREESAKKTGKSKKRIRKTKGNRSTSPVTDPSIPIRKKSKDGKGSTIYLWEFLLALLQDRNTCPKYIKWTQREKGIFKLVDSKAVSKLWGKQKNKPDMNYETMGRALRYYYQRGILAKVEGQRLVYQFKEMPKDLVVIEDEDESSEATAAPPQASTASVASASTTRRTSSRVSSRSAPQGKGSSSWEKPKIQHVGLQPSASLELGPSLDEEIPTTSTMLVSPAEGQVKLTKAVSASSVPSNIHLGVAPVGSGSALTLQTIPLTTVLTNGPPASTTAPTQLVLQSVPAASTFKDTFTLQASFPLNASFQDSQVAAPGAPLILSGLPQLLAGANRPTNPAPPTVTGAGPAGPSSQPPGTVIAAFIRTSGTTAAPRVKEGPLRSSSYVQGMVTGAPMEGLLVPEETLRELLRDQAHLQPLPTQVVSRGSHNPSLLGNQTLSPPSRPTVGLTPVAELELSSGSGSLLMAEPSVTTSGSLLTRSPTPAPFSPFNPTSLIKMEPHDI
In short: as §1

[15] = target: T9, ELK4 (Homo sapiens, UniProt P28324-2 1-405); settings: protein: recombinant; tags: N-terminal GST; dsDNA, one strand shown
T9 sequence: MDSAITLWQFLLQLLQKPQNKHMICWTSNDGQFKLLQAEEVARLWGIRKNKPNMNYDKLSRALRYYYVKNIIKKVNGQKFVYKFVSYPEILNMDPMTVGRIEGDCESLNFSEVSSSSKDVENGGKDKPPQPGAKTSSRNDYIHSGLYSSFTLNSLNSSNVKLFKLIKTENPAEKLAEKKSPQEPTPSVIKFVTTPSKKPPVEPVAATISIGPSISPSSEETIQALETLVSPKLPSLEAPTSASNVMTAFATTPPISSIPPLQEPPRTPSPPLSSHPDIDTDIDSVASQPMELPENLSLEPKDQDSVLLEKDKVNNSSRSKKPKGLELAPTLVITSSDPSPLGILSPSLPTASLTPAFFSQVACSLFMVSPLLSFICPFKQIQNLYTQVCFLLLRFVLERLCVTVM
In short: as §1

[16] = target: T10, ETV2 (Homo sapiens, UniProt O00321 1-342); settings: protein: recombinant; tags: N-terminal GST; dsDNA, one strand shown
T10 sequence: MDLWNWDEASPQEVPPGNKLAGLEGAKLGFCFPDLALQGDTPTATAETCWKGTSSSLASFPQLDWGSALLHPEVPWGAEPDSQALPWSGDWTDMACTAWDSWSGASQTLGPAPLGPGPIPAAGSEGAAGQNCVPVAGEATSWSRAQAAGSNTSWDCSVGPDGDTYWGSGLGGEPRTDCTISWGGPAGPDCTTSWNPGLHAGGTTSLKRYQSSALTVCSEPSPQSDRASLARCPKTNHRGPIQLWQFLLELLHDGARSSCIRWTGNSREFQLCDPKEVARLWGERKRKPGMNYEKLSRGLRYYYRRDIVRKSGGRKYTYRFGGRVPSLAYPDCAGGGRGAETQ
In short: as §1

[17] = target: T11, ELF3 (Homo sapiens, UniProt P78545 1-371); settings: protein: recombinant; tags: N-terminal GST; dsDNA, one strand shown
T11 sequence: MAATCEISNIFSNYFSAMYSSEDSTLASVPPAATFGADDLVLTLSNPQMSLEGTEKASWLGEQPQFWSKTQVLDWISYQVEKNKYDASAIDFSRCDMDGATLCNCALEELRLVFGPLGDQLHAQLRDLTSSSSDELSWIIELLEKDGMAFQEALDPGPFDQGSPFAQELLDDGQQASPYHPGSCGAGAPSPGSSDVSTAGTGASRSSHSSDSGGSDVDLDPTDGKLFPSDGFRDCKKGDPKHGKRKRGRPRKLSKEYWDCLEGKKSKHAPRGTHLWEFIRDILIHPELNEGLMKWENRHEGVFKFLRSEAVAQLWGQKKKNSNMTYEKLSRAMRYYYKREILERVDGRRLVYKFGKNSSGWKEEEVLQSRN
In short: as §1

[18] = target: CRX (Homo sapiens, UniProt O43186 1-299); settings: protein: recombinant; tags: N-terminal GST; dsDNA, one strand shown
Sequence of CRX (O43186 whole entry): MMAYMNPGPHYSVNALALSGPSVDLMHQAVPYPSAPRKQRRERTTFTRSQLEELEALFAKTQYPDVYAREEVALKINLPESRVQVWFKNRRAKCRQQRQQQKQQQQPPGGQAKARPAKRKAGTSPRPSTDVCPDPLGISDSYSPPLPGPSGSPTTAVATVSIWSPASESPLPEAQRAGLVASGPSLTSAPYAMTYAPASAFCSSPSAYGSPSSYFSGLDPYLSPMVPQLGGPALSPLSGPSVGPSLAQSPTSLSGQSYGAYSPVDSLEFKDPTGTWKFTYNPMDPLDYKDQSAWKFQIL
In short: as §1

[19] = target: ETV1 (Homo sapiens, UniProt P50549 1-477); settings: protein: recombinant; tags: N-terminal GST; dsDNA, one strand shown
Sequence of ETV1 (P50549 whole entry): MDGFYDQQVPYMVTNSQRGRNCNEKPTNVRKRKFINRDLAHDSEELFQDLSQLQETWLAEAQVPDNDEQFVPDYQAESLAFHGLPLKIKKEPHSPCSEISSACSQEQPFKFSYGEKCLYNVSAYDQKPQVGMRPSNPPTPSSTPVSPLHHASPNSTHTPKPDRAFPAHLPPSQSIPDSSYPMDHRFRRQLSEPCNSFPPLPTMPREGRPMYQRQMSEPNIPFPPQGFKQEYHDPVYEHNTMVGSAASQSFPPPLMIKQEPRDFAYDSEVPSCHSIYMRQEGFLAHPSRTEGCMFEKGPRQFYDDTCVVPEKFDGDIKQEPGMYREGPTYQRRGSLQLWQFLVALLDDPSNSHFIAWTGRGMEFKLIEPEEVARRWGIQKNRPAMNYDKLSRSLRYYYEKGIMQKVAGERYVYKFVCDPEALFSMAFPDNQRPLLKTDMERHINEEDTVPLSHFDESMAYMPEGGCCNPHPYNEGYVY
In short: as §1

Sequence: TTTTCA
- binding signal [1]: 1.12 fold enrichment (6-mer frequency, TF over GST control)
- binding signal [2]: 1.19 fold enrichment (6-mer frequency, TF over GST control)
- binding signal [3]: 1.3 fold enrichment (6-mer frequency, TF over GST control)
- binding signal [4]: 1.17 fold enrichment (6-mer frequency, TF over GST control)
- binding signal [5]: 1.18 fold enrichment (6-mer frequency, TF over GST control)
- binding signal [6]: 1.22 fold enrichment (6-mer frequency, TF over GST control)
- binding signal [7]: 1.29 fold enrichment (6-mer frequency, TF over GST control)
- binding signal [8]: 1.27 fold enrichment (6-mer frequency, TF over GST control)
- binding signal [9]: 1.09 fold enrichment (6-mer frequency, TF over GST control)
- binding signal [10]: 1.17 fold enrichment (6-mer frequency, TF over GST control)
- binding signal [11]: 1.2 fold enrichment (6-mer frequency, TF over GST control)
- binding signal [12]: 1.14 fold enrichment (6-mer frequency, TF over GST control)
- binding signal [13]: 1.22 fold enrichment (6-mer frequency, TF over GST control)
- binding signal [14]: 1.27 fold enrichment (6-mer frequency, TF over GST control)
- binding signal [15]: 1.2 fold enrichment (6-mer frequency, TF over GST control)
- binding signal [16]: 1.24 fold enrichment (6-mer frequency, TF over GST control)
- binding signal [17]: 1.31 fold enrichment (6-mer frequency, TF over GST control)
- binding signal [18]: 1.28 fold enrichment (6-mer frequency, TF over GST control)
- binding signal [19]: 1.22 fold enrichment (6-mer frequency, TF over GST control)

Source: PMC7862700, “An all-to-all approach to the identification of sequence-specific readers for epigenetic DNA modifications on cytosine”
